This is a sample that favours compounds with a hit; in the whole collection about 3.1% have one here.
PLK1 PBD inh: PLK1 (human) polo-box domain binding inhibition. P53350. Potency, µM, for the others: max response, negative = inhibition, actives largely listed as inhibitors. Plk1 PBD binding of FITC phosphopeptide, fluorescence polarization. AID 720504. 2.8% of 360,000 active; further: series mostly up to about 57 µM; on the % scale 0 is the no-effect control and ±100 the full control effect; nearly all actives have a fitted effect of over 65% in size
VDR inh: vitamin D3 receptor (human) inhibition | Potency, µM, without a hit: max response, negative = inhibition, most hits filed as inhibitors | P11473 | 0.93% of 400,000 active | VDR-SRC2-3 peptide fluorescence polarization, 2 h | AID 504847; further: on the % scale 0 is the no-effect control and ±100 the full control effect
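Fluorescence polarization assay of small-molecule disruption of VDR binding to coregulator peptide SRC2-3. Compounds and controls pin-transferred, then read after 2 h incubation at ambient room temperature.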
TDP1 inh: blocks human tyrosyl-DNA phosphodiesterase 1. recombinant TDP1, AlphaScreen DNA substrate cleavage. 0.28% of 350,000 active. Q9NUW8. Potency, µM (highest dose often 130 µM), for inactives: top-dose activity change, negative = inhibition, usual class: inhibitors; further: on the % scale 0 is the no-effect control and ±100 the full control effect; nearly all actives have a fitted effect of over 40% in size
Target sequence (Q9NUW8 whole entry, looked up): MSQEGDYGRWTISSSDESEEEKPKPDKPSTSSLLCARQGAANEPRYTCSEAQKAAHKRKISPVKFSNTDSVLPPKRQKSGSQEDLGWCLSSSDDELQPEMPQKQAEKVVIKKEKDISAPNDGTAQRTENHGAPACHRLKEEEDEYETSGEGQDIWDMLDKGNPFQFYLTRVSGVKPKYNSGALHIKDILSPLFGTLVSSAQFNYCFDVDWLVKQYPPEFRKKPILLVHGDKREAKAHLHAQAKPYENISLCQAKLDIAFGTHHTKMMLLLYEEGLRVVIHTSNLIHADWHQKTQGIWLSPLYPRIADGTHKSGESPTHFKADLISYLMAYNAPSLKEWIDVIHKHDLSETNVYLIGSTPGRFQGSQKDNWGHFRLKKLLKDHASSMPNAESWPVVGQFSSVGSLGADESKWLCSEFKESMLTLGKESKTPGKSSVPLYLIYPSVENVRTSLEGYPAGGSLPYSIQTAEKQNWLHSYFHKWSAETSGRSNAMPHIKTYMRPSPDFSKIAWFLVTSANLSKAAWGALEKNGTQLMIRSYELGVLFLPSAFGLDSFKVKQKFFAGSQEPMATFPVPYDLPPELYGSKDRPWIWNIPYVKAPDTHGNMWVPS
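Tdp1 1 nM final; 15 min RT w/ cpd; substrate 15 nM, 5 min; beads 10 ug/ml, 10 min; AlphaScreen read. Neg ctrl: no enzyme.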
Pin1 inhibitor: human Pin1 inhibition | Q13526 | Pin1 FP peptide displacement, HiFluor488, 10 min | Potency, µM (series often up to 115 µM), for the others: top-dose activity, negative = inhibition, actives largely listed as inhibitors | 0.009% of 390,000 active | AID 504891; active means well fitted inhibition curve with a large enough effect in the polarisation, with a control signal flat, not every such curve was filed as active; inconclusive means small, poorly fitted or top-dose-only effect, or effect the other way, or a change in a side signal; inactive means no such curve, though single readings can be large or run the other way; the % refers to the polarisation; further: on the % scale 0 is the no-effect control and ±100 the full control effect
ASM inhibitor: blocks human secretory acid sphingomyelinase | P17405 | placental ASM, HMU-PC fluorogenic substrate, 60 min | Potency, µM (highest dose often 57.5 µM), for inactives: at the top dose activity change, negative = inhibition, actives largely listed as inhibitors | 0.006% of 340,000 active | AID 504937
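HMU-PC0 cleavage (9 uM final) by human placental ASM, 60 min at 37 °C following 10 min compound exposure at RT; stopped at pH 10, fluorescence Ex 386/Em 447 nm.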
Tb PFK block: blocks T. brucei phosphofructokinase; O15648; T. brucei PFK, ADP-Glo luminescence; Potency, µM (top dose mostly 57.5 µM), for inactives: at the highest dose activity, negative = inhibition, usual class: inhibitors; 0.17% of 330,000 active;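 further: 0% = uninhibited 1x PFK enzyme wells and -100% = no-enzyme wells; nearly all actives have a fitted effect of over 60% in size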
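In TEA buffer at pH 8.0 with 5 mM MgCl2, enzyme (1.25 nM) converted F6P (0.5 mM) and ATP (0.1 mM) for 45 min at room temperature. ADP product was read by luciferase luminescence.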
* marks the source's active call; other numbers are inactive results; ? = inconclusive; . = no result shown. Unless noted, the call rests on the fitted dose curve; in most records, active means well fitted curve in the direction sought with a large enough effect; inconclusive means small, poorly fitted or top-dose-only effect, or another doubt; inactive means no such curve, though single readings can be large; an effect the other way counts as inactive or inconclusive. Potency means the concentration at half of the fitted maximal effect.

SMILES	PLK1 PBD inh	VDR inh	TDP1 inh	Pin1 inhibitor	ASM inhibitor	Tb PFK block
CCOC(=O)c1c(NC(=O)CCN2CCOCC2)sc(C)c1-c1ccccc1	-14%	-13%	1%	0%	-4%	-3%
COc1cc(/C=C2\SC(=O)N(Cc3ccc(Cl)cc3)C2=O)cc([N+](=O)[O-])c1O	24µM*	-3%	3%	.	-14%	-6%
COc1cccc(Cc2nc3ccccc3nc2SCC(=O)NCCc2ccccc2)c1	.	2%	3%	-2%	.	.
CCC(Sc1ncc(S(=O)(=O)c2ccc(Cl)cc2)c(=O)[nH]1)C(=O)Nc1ccc(OC)cc1 (stereo not drawn)	.	-6%	4%	41%	.	.
O=C(/C=C/c1ccco1)NCC(=O)N/N=C/c1ccc(Cl)cc1	-9%	7%	0%	6%	-1%	0%
Cc1ccccc1NC(=O)CSc1ccc(-c2cccs2)nn1	.	17%	3%	17%	.	.
Cc1ccc(C)n1-c1ccc(C(=O)O)cc1	.	.	7.9µM*	.	.	11µM*
CCOc1ccccc1OC(=O)c1cc2ccccc2oc1=O	21µM*	?	4%	2%	3%	-5%
CC1(C)Cc2c(C#N)c(SCc3ccccc3)nc(N3CCOCC3)c2CO1	-3%	17%	-5%	?	-15%	-7%
CN(C)C(=O)COC(=O)c1ccc(S(=O)(=O)NCc2ccco2)cc1	27µM*	-12%	.	-2%	1%	-6%
O=C(Oc1nsnc1N1CCOCC1)N1CCOCC1	-9%	-5%	4%	-6%	3%	2%
CCOc1ccc(S(=O)(=O)N2Cc3ccccc3CC2C(=O)O)cc1 (stereo not drawn)	?	-5%	-1%	-10%	3%	2%
Cc1ccc(C)c(/C=C2\N=C(c3ccccc3F)OC2=O)c1	-17%	79µM*	0%	-2%	1%	1%
O=C(SCc1c(O)c2ccccc2oc1=O)c1ccccc1	13µM*	.	.	.	.	.
Cc1cccc(-c2noc(CN(C(=O)c3ccc4c(c3)OCO4)C(C)C)n2)c1	27µM*	-8%	9%	3%	-2%	-2%
CSc1ccc(-c2sc(Nc3cccc4ccccc34)n[n+]2-c2ccccc2)cc1	?	79µM*	.	1%	-4%	0%
CC(C(=O)Nc1ccc(C(=O)O)c(O)c1)N1C(=O)/C(=C\c2ccco2)SC1=S (stereo not drawn)	9.5µM*	-10%	.	?	-1%	?
COc1ccccc1N(C(=O)CCl)c1cn(C(C)=O)c2ccccc12	-10%	6%	6%	0%	2%	0%
Cc1ccc(C)c(NC(=O)C(=O)NCCc2csc3nc(-c4ccccc4C)nn23)c1	.	16%	4%	11%	.	.
CN(C)CC(=O)c1ccc(-c2ccccc2)cc1	-9%	?	4%	2%	-2%	0%
CCOC(=O)c1c(NC(=O)C2C3CCC(O3)C2C(=O)O)sc(C)c1-c1ccc(C)cc1 (stereo not drawn)	?	-26%	2%	-4%	-25%	1%
O=C(COC(=O)CNC(=O)c1ccccc1)Nc1cc(C(F)(F)F)ccc1Cl	.	.	-1%	1%	.	.
Cn1cc(C(c2ccccc2OCC(=O)O)c2cn(C)c3ccccc23)c2ccccc21	3µM*	40µM*	.	5%	-2%	6%
COc1ccc(C2c3c(N)nc(CCc4ccccc4)nc3Oc3ccc4ccccc4c32)cc1OC (stereo not drawn)	.	.	-4%	?	.	.
Cc1ccccc1OCC(=O)N/N=C/c1ccc(N2CCOCC2)o1	?	40µM*	3%	2%	29%	-6%
O=C(Nc1ccc(S(=O)(=O)Nc2nccs2)cc1)c1cc(-c2ccccc2Cl)nc2ccccc12	30µM*	-2%	12%	27%	-6%	-2%
CCCC1C(C#N)=C(N)Oc2n[nH]c(C(C)(C)C)c21 (stereo not drawn)	6.7µM*	?	6%	4%	6%	0%
O=C1NN(c2cccc(Br)c2)C(=O)/C1=C\c1ccccc1	1.5µM*	?	.	.	-2%	?
CC(C)Cc1nn2c(=O)cc(COc3ccc(NC(=O)c4ccco4)cc3)nc2s1	-8%	2%	-12%	16%	-1%	1%

Bioassay records: PubChem BioAssay, National Center for Advancing Translational Sciences (NCATS)
